The results in this text go back to PubChem BioAssay (Tox21).

Each structure is given as a SMILES string. Inconclusive results are not listed. Where a call stands in place of a potency, no number is given. Activity calls are given as the source filed them. Calls come from the whole dose curve; as a rule, active = well fitted cell-killing curve with a large enough effect in the repeat runs (not every such curve was filed as active); inconclusive = weak or mixed curves, or effect the other way; inactive = no such curve, though single readings can be large or run the other way.
Potency is the fitted concentration of half-maximal effect.

The assay can be described thus: qHTS assay to identify small molecule antagonists of the estrogen related receptor signaling pathway with the pleiotropic PPARgamma coactivator (PGC) from Tox21 10K library - cell viability counter screen (AID 1224840). Note: nearly all actives have a fitted effect of over 40% in size. Conditions: PGC/ERR reporter cells viability, CellTiter-Fluor, 17.5 h; series mostly up to 92.4 µM. The text has this:
National Center for Advancing Translational Sciences [NCATS]
NIH Chemical Genomics Center [NCGC]
U.S. Environmental Protection Agency [EPA]
National Institutes of Environmental Health Sciences [NIEHS]
National Toxicology Program [NTP]
U.S. Food and Drug Administration [FDA]
Estrogen related receptors (ERRs), the first orphan nuclear receptors discovered, play an important role in the control of cellular energy metabolism. ERRs are required for high-energy production in response to the environmental challenges. The pleiotropic PPARgamma coactivator (PGC) is a major partner of ERR and a key regulator in energy homeostasis. Together they have been implicated in the etiology of metabolic disorders such as Type 2 diabetes and metabolic syndrome. ERR-alpha was also identified as an adverse marker for breast cancer progression; ERR-alpha-positive tumors have a poor prognosis. To screen and to identify environmental compounds that perturb the ERR and PGC/ERR signaling pathways could provide valuable information for potential therapeutic or preventive measures in the treatment of metabolic disease. To differentiate true PGC/ERR antagonists or agonist from cytotoxic substances, the assay is multiplexed with cell viability assay.
Tox21 Assay Protocol Summary:
The PGC/ERR cells were dispensed at 2,000 cells/5 ul/well in 1536-well white plates using a Multidrop dispenser. After the assay plates were incubated at a 37 C/5% CO2 incubator for 6 hours, 23 nL of compounds dissolved in DMSO, positive and negative controls or DMSO only was transferred to the assay plate by a pin tool. The plates were incubated at 37 C for 17.5 hours. 1 ul/well of CellTiter-Fluor reagent was added into the assay plates using a Flying Reagent Dispenser. After 30-minute incubation at 37 C/5% CO2, the fluorescence intensity in the plates was measured using a ViewLux plate reader.
As for `CCCC1COC(Cn2cncn2)(c2ccc(Cl)cc2Cl)O1` (stereo not given), the Potency is 61.1 µM (active).
As for `OCCN(CCO)CCO`, the Potency entry is “inactive”.
Regarding `CCC12COCN1COC2`, the Potency entry was “inactive”.
On to `O=S(=O)(c1ccc(O)cc1)c1ccc(O)cc1`, for which the Potency result is “inactive”.
Consider `CC1C=[C-]C=C1.[C-]#[O+].[C-]#[O+].[C-]#[O+].[Mn]`, for which the Potency result is “inactive”.
For `OC(O)C(Cl)(Cl)Cl`, the Potency entry is “inactive”.
On to `CCCCN(CCCC)SN(C)C(=O)Oc1cccc2c1OC(C)(C)C2`, for which the Potency entry is “inactive”.
Take `O=c1[nH]c(=O)[nH]c(=O)[nH]1`: the Potency entry was “inactive”.
With `Clc1ccccc1Cl`, the Potency entry is “inactive”.
For `CCCCCOC(=O)c1ccccc1C(=O)OCCCCC` the value was “inactive”; for `CC(Br)C(=O)O` (stereo not given), “inactive”; for `C1CC2OC2CC1C1CO1` (stereo not given), “inactive”.
Consider `CCOP(=S)(OCC)SCCSCC`, for which the Potency result was “inactive”.
For `ClCCBr` the value was “inactive”.
Consider `c1ccc2c(c1)oc1ccccc12`, for which the Potency entry is “inactive”.
Next, `Clc1ccc(Cl)cc1`: “inactive”.
As to `Clc1cccc(Cl)c1Cl`, the Potency result is “inactive”.
As to `CCN(CC)c1ccccc1`, the Potency result was “inactive”.
As to `CC(C)N1C(=O)c2ccccc2NS1(=O)=O`, the Potency entry is “inactive”.
Consider `CC(Oc1ccc(Cl)cc1Cl)C(=O)O` (stereo not given), for which the Potency entry is “inactive”.
Consider `O=C(NC(=O)c1c(F)cccc1F)Nc1cc(Cl)c(OC(F)(F)C(F)C(F)(F)F)cc1Cl` (stereo not given), for which the Potency result is “inactive”.
Next, `CCOP(=S)(OCC)Oc1cnc2ccccc2n1`: “inactive”.
Next, `Nc1ccc(Cc2ccc(N)cc2)cc1`: “inactive”; `COC(=O)c1ccccc1C(=O)OC`: “inactive”.
For `CC(=O)C=C(C)C` the value was “inactive”.
On to `CC(C)OC(=O)Nc1ccccc1`, for which the Potency result was “inactive”.
With `Nc1c(Cl)c(Cl)nc(C(=O)O)c1Cl`, the Potency result was “inactive”.
Take `CCc1cccc(C)c1N(C(=O)CCl)C(C)COC` (stereo not given): the Potency result is “inactive”.
Next, `c1ccc2c(c1)Oc1ccccc1O2`: “inactive”.
For `Nc1ccc(Oc2ccc(N)cc2)cc1` the value was “inactive”.
On to `c1ccc(OP(Oc2ccccc2)Oc2ccccc2)cc1`, for which the Potency result is “inactive”.
As for `O=c1ccc(=O)[nH][nH]1`, the Potency entry is “inactive”.
Regarding `CC1OC(C)OC(C)O1` (stereo not given), the Potency entry is “inactive”.
As to `COCCl`, the Potency result is “inactive”.
Next, `O=C(O)c1ccccn1`: “inactive”.
Next, `CN(N=O)c1ccccc1`: “inactive”; `O=C1CCCN1`: “inactive”; `c1ccc(-c2ccccc2)cc1`: “inactive”.
Next, `CC(C)NC(=O)N1CC(=O)N(c2cc(Cl)cc(Cl)c2)C1=O`: “inactive”; `CN(C)CCO`: “inactive”.
